Data reported in ChEMBL document CHEMBL3433997, “St. Jude Leishmania screening dataset” (2016).

What was measured:
Assay type in all cases: functional
[1] = target: Solute carrier family 2, facilitated glucose transporter member 1 (Homo sapiens) (UniProt P11166); experiment: ST_JUDE_LEISH: Cytotoxicity at 2uM final concentration against transgenic Leishmania Mexicana promastigotes LmGLUT1 that are glucose transport deficient and complemented with the human glucose transporter GLUT1. Activity is measured by DNA content using SYBR green in vitro
Chain of Solute carrier family 2, facilitated glucose transporter member 1 (Homo sapiens) (P11166 whole entry): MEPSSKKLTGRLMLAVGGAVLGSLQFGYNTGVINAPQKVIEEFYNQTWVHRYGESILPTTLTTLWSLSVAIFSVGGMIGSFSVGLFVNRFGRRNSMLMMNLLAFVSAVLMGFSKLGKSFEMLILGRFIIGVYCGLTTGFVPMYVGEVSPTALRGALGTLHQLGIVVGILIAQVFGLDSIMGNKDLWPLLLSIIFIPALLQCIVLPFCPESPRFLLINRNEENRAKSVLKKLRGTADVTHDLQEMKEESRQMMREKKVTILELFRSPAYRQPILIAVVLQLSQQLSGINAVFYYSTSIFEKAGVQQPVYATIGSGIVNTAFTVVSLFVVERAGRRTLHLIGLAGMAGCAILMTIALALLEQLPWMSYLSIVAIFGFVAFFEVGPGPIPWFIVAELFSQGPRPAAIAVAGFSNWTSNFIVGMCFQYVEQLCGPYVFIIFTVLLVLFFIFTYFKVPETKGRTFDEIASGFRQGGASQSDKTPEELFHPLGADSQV

[2] = target: Hexose transporter 1 (Plasmodium falciparum) (UniProt O97467); experiment: ST_JUDE_LEISH: Cytotoxicity at 2uM final concentration against transgenic Leishmania Mexicana promastigotes LmPfHT that are glucose transport deficient and complemented with the Plasmodium falciparum hexose transporter. Activity is measured by DNA content using SYBR green in vitro
[3] = target: Glucose transporter (Leishmania mexicana) (UniProt O61059); experiment: ST_JUDE_LEISH: Cytotoxicity at 2uM final concentration against transgenic Leishmania Mexicana promastigotes LmGT2 that are glucose transport deficient and complemented with the L. Mexicana glucose transporter 2. Activity is measured by DNA content using SYBR green in vitro

How did the inhibition [1] turn out when `N=C(NC1CC1)c1ccc2[nH]c(CCCCCc3nc4cc(C(=N)NC5CC5)ccc4[nH]3)nc2c1` was run?
The inhibition was -1.14%.

And the inhibition [2]?
The inhibition was -0.68%.

And the inhibition [3]?
The inhibition was 1.61%.

How did the inhibition [1] turn out when `COc1ccccc1CN1CCC(NC(=O)c2ccc(-c3ccc(N(C)C)cc3)s2)CC1` was run?
Its inhibition is 9.96%.

And the inhibition [2]?
The inhibition was 12.6%.

And the inhibition [3]?
The inhibition was 8.12%.

Which results are given for `Cc1nc(Nc2ccc(F)cc2)nc(N2CCc3ccccc3C2C)c1CO` (centres undefined)?
inhibition [1]: 5.38%; inhibition [2]: 7.38%; inhibition [3]: 1.5%
